Results taken from publication PMC4336329 (PLoS ONE, 2015).
Screen size: about 310,000 compounds; about 14,000 (4.5%) showed an effect of 50% or more. Effects have a minus sign here. Many of the other results were omitted from the sample, so strong results are more common in it than they were.

Biological target: human ether-à-go-go-related gene (hERG) potassium channel (human, UniProt Q12809)
Experiment: primary screen, population patch clamp on CHO cells stably expressing hERG; higher = less effect of the substance
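Further: peak tail current of the secondary pulse compared with the same well before compound.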

Chain of human ether-à-go-go-related gene (hERG) potassium channel (Q12809 whole entry, looked up): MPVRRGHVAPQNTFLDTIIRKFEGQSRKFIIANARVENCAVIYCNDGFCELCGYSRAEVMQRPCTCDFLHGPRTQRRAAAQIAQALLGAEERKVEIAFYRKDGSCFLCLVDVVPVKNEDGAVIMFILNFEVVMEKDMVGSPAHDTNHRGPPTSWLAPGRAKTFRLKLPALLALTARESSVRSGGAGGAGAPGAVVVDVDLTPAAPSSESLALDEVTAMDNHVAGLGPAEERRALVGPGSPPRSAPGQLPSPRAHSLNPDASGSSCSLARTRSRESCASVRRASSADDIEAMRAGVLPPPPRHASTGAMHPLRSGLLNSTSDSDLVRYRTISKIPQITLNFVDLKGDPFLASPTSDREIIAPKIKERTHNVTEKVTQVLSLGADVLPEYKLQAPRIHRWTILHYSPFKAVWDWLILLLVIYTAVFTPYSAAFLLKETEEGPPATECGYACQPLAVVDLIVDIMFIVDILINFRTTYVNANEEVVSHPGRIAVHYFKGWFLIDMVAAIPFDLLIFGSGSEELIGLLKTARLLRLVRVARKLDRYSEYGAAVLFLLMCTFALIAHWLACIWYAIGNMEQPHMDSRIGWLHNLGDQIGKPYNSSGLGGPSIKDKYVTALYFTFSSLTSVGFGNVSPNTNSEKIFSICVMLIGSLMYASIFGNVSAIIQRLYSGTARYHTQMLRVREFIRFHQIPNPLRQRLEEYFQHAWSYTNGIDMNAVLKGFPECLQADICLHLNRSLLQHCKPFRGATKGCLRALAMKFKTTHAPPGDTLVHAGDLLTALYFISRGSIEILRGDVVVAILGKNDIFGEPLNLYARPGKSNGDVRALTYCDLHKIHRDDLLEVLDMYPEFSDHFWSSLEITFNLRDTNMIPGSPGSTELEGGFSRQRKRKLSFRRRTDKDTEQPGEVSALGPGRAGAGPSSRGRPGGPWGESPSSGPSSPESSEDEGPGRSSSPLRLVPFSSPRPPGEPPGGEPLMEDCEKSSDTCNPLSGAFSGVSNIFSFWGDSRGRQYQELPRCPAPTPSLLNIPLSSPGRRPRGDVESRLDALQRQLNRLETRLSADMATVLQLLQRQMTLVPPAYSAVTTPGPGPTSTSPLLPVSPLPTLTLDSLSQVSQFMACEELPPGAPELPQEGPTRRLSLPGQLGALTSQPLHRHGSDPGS

Row | Compound | hERG current change (%, negative = inhibition) at 10uM [%]
1 | COc1ccc(C(=O)Nc2ccc(Br)cn2)cc1S(=O)(=O)N1CCOCC1 | -57.9
2 | c1ccc(COCCN2CCN(CCOCc3ccccc3)CC2)cc1 | -39.5
3 | COc1ccc(CC(=O)Nc2cc(C)on2)cc1 | 5.74
4 | Nc1nc2n(n1)C(c1ccccc1)CC(c1ccc(F)cc1)N2 (stereo not drawn) | -10.1
5 | O=C(O)CCc1nn2c3ccccc3nc2n(Cc2ccccc2)c1=O | 36.2
6 | O=C(CC1NCCc2ccccc21)Nc1ccc(Oc2ccccc2)cc1 (stereo not drawn) | -15
7 | Cc1ncoc1C(=O)N1CCc2c([nH]c3ccccc23)C1C1CCCCC1 (stereo not drawn) | 1.89
8 | CC(=O)Oc1ccc2oc(-c3ccccc3)c(C(N)=O)c2c1 | -14.1
9 | O=C1Nc2ccccc2Oc2cc([N+](=O)[O-])cc(Oc3ccccc3)c21 | -24.5
10 | O=C(Cn1cc2c(n1)CCCCC2)NC1CCCCCC1 | 0.992
11 | COc1ccccc1C(=O)NC(=O)COC(=O)C1CC1C (stereo not drawn) | -3.4
12 | N#Cc1ccc(S(=O)(=O)N2CCC(C(=O)N3CCN(Cc4ccc5c(c4)OCO5)CC3)CC2)cc1 | -74.2
13 | COC(=O)c1ccc(NC(=O)CCS(=O)(=O)c2ccc(Br)cc2)cc1 | 28.8
14 | Cc1cccc(C)c1-n1nnnc1C1(Nc2ccccc2)CCCCC1 | -4.36
15 | COc1cc2[nH]c(=O)c(C(=O)NCCCN3CCOCC3)c(O)c2cc1OC.Cl | 9.48
16 | CCOc1cc(-c2nc3ccccc3s2)ccc1O | 4.57
17 | CCN(CC)CCCNC(=O)c1ccc(N2CCCCC2)c(NS(=O)(=O)c2ccc(C)cc2)c1 | -69.2
18 | COc1ccc(CC(=O)Nc2cc(S(=O)(=O)N3CCOCC3)ccc2N2CCOCC2)cc1 | 0.344
19 | COc1ccc(C(=O)CN2C(=O)NC3(CCCc4ccccc43)C2=O)cc1 (stereo not drawn) | -36.2
20 | CC(C)Oc1ccc(C(=O)Nc2ccc(N3CCCCC3)cc2)cc1 | -2.32
21 | CCN(CC)CCCNC(=O)c1cn(C)c2ccc(S(=O)(=O)N(C)C3CCCCC3)cc2c1=O | -24.8
22 | COc1ccc(/C=N/NC(=O)c2cccc(Br)c2)cc1CN1CCOCC1 | -82.4
23 | COc1ccc(OCC(=O)N2CCN(C(C)C)CC2)cc1.O=C(O)C(=O)O | 6.62
24 | CC1=C(C(=O)Nc2cccc(C(=O)NC3CCCCC3C)c2)SCCO1 (stereo not drawn) | -17.8

Row | Compound | hERG current change (%, negative = inhibition) at 10uM [%]
25 | Cc1nnc2c(NC3CCCCC3)nc3ccccc3n12 | 1.89
26 | Cc1cc[n+](CC(=O)c2ccccc2)c2ccccc12.[Br-] | -8.1
27 | CC(C)c1ccc(-c2c(C#N)c(N)nc(SCC(=O)N3CCCCCC3)c2C#N)cc1 | 8.56
28 | COc1cccc(/C=C2\SC(=N)N(c3ccc(F)cc3)C2=O)c1 | 9.22
29 | O=C(/C=C/c1cccs1)Nc1sc2c(c1C(=O)O)CCCC2 | 28.5
30 | CCCCNC(=O)C(CC)(ONc1ccccc1C(F)(F)F)c1ccccc1 (stereo not drawn) | 6.19
31 | COc1cc(C)c(CN2CCC(n3nccc3NC(=O)C3CC3)CC2)cc1C | -52.7
32 | O=C(NCCCn1ccnc1)c1cc(-c2ccc(Br)cc2)on1 | -51.6
33 | CCOc1ccccc1CN1CCN(C/C=C/c2ccc(OC)cc2)CC1CCO (stereo not drawn) | -65
34 | Cc1cc(C)n(CC(=O)NNC(=O)C2CC(=O)N(Cc3ccccc3Cl)C2)n1 (stereo not drawn) | 1.16
35 | Cc1sc2nc(CN3CCOCC3)nc(N3CCOCC3)c2c1C.O=C(O)C(=O)O | -10.8
36 | O=C(O)c1ccc(NS(=O)(=O)c2cc(C(=O)O)ccc2Br)cc1 | 17
37 | CC(=O)Nc1ccc2c(c1)ncn2-c1ccccc1 | 3.72
38 | COc1ccc(C2/C(=C(/O)c3ccccc3)C(=O)C(=O)N2c2ncccn2)cc1OC (stereo not drawn) | 7.54
39 | O=C(CSc1nccn1Cc1ccccc1)Nc1ccccc1 | 12.4
40 | CCCCCn1cnc2c(sc3nc4c(cc32)CSC(C)(C)C4)c1=O | -14.5
41 | O=C(O)[C@H](Cc1ccccc1)NC(=O)N1CCOCC1 | -7.49
42 | CCCCN(Cc1ccccc1)C1CCN(Cc2ccccc2)CC1 | -53.5
43 | Cc1nc2ccccc2c2oc(C(=O)NCCCN3CCCC(C)C3)cc12 (stereo not drawn) | -19
44 | CCOC(=O)N1CCN(C(=O)COC(=O)C2CCN(S(=O)(=O)c3c(Cl)cccc3Cl)CC2)CC1 | -38.1
45 | Clc1ccc(OCCCNCc2ccccc2)c(Br)c1.O=C(O)C(=O)O | -64.4
46 | Cc1nc2nc(C)c(CCC(=O)O)c(C)n2n1 | 8.07
47 | CC1CCc2cc(F)cc3c(O)c(C(=O)NCCN(C)C)c(=O)n1c23.Cl (stereo not drawn) | -1
48 | CC(=O)c1cccc([N+](=O)[O-])c1 | 17.7
